Test results from PubChem BioAssay (NCI).
The panel holds about 83,000 compounds, 20% with a hit somewhere; the sample as a whole holds those more often.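 Negative percent growth values reflect cell death: -40 means 40% of the cells present at the start died, and -100 means all died.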 Unmarked numbers belong to inactive results. The source made the active and inactive calls.

tested on: HS 578T breast; assay: NCI-60 one-dose screen, 48 h (100 = growth as untreated, 0 = no growth, -100 = all killed); details: 10 µM unless noted
Method: Growth inhibition of the HS 578T human tumor cell line is measured as a screen for anti-cancer activity. Cells are grown in 96 well plates and exposed to the test compound for 48 hours. Compounds are tested at a single concentration, which is 10^-5 M for most compounds. The reported endpoint is percent growth (GI% or GIPRCNT), where numbers from 0 - 100% represent growth inhibition, and numbers from -100% - 0 represent cell death. For example, a value of 40 represents 60% growth inhibition. A value of 0 means no net growth occurred over the course of the experiment. A value of -40 indicates 40% of cells at the beginning of the experiment died by the end of the experiment. A value of -100 means all cells are dead at the end of the experiment.
NCI-60 Human Tumor Cell Lines Screen was performed using the standard one-dose NCI protocol, which is described in more detail at https://dtp.cancer.gov/discovery_development/nci-60/default.htm.
Compounds with GIPRCNT values below 10 were considered active. Activity score was based on GIPRCNT using the following formula: […]
Score is 0 for GIPRCNT values of 100 or above, 50 for GIPRCNT values of 0, and 100 for GIPRCNT values of -100.

Row | SMILES | growth
1 | CNC(=O)c1cc(Oc2ccc3nc(NC(=O)c4ccc5ncccc5c4)sc3c2)ccn1 | 108%
2 | COCc1nc2ccccc2[nH]1 | 101%
3 | CSc1nc2c(c(=O)n1C)C1(C(=O)N(Cc3ccccc3)c3ccccc31)c1c(nc(SC)n(C)c1=O)N2 | 97.9%
4 | Cc1cc[n+](CCCCCCCCCC[n+]2ccc(C)cc2)cc1 | 102%
5 | COc1cc(Cl)cc(-c2nn(C(=O)NS(=O)(=O)c3ccccc3)cc2-c2ccncc2)c1 | 79.2%
6 | C=C(CC(=O)OC)C(C)=O | 96.5%
7 | CCn1cc(-c2ccnc(NCCNS(=O)(=O)c3ccc(Br)cc3)c2)c(-c2cccc(OC)c2)n1 | 78.5%
8 | O=C1Nc2ccccc2/C1=C/C(=O)c1ccc(N2CCCC2)cc1 | 12.3%
9 | CC[C@@H]1NC(=O)[C@@H]2CCCCN2C(=O)[C@@H]2CCCN2C(=O)[C@@H](NC(=O)[C@H](Cc2cc(F)cc(F)c2)NC(=O)Nc2ccc(C3CC3)cc2F)[C@H](C)OC(=O)[C@@H]2C[C@@H](C)CN2C1=O | 20.6%
10 | [2H]C1([2H])CCN(C(=O)C2CC2)c2cc(NS(=O)(=O)c3ccc(-c4cccc(C(N)=O)c4)cc3)ccc21 | 18.7%
11 | COc1cc(NN=C(c2ccc(O)cc2)c2ccc(O)cc2)c([N+](=O)[O-])cc1[N+](=O)[O-] | 93.8%
12 | CNC(=O)c1cc(Oc2cccc3nc(NC(=O)Nc4cc(C(F)(F)F)cc(C(F)(F)F)c4)ccc23)ccn1 | 22.2%
13 | Cc1cc(C)c(O)c(CNCCCCCCNCc2cc(C)cc(C)c2O)c1 | -44.9% (active)
14 | CCCCC(CC)COC(=O)C[N+](C)(C)CCOC(c1ccccc1)c1ccccc1 (stereo not given) | 69.7%
15 | CCN(CCNc1ccc(C)c2sc3cc(Cl)ccc3c(=O)c12)CC(C)O (stereo not given) | 63.2%
16 | CCC(Br)(CC)C(=O)c1ccc(OCC(=O)O)c(Cl)c1Cl | 107%
17 | N#CCCc1c[nH]c2ccccc12 | 94.3%
18 | CN(C)Cc1ccc[nH]1 | 113%
19 | NC(=O)c1cccc(-c2ccc(S(=O)(=O)Nc3ccc4c(c3)N(C(=O)C3CC3)CCC4)cc2)c1 | 17.9%
20 | CCOc1cc(/C=N\NC(=O)N/N=C/c2ccc(O)c(OCC)c2)ccc1O | -2.98% (active)

Row | SMILES | growth
21 | O=S(=O)(NCc1ccccc1)c1ncnc2nc[nH]c12 | 116%
22 | O=C(CSc1nc2ccc([N+](=O)[O-])cc2[nH]1)Nc1cccc(Cl)c1 | 38.3%
23 | COc1ccc(C(=O)CCC(=O)O)cc1 | 105%
24 | C=C1C(=O)O[C@H]2[C@H]1CC/C(COC(=O)NCc1ccc(Cn3c(=O)sn(-c4ccc(Cl)cc4)c3=O)cc1)=C\CC[C@@]1(C)O[C@@H]21 | 106%
25 | COc1ccc(-c2cc(-c3ccccc3)nc(SCCCCCC(=O)NO)n2)cc1 | 56%
26 | CC1Cc2ccc(OCCN(C)C)cc2C1=O (stereo not given) | 97.3%
27 | CCOC(=O)c1nn(C2CCCCO2)c2ccc(NC(=O)Cn3nnc4ccccc43)cc12 (stereo not given) | 99.4%
28 | O=C(Oc1ccc(Cl)cc1[N+](=O)[O-])Oc1ccc(Cl)cc1[N+](=O)[O-] | 104%
29 | Cn1cc(-c2nnc(-c3cn(C)c4ncc(Br)cc34)s2)c2cc(Br)ccc21 | 89.3%
30 | CC1(C(=O)O)CCC(N)(C(=O)O)C1(C)C (stereo not given) | 127%
31 | CCN(CC)c1ccc2cc(C(Nc3ccc(C)cc3)c3nnnn3C(C)(C)C)c(=O)oc2c1 (stereo not given) | 90.7%
32 | CC(C)C1=NOC(=O)C1=Cc1cn(-c2ccccc2)nc1-c1ccc(Br)cc1 | 70.4%
33 | COc1c(B(O)O)cccc1-c1nc2ccc3[nH]ncc3c2c2c1CCC2 | 17.7%
34 | COc1ccc(/C=C/C=C\C(=O)c2ccc(-n3ccnc3)cc2)cc1 | 91.1%
35 | O=C(O)CC1CCCCC1c1ccccc1 (stereo not given) | 83%
36 | O=C1C(Cl)=C(Nc2ccc3cn[nH]c3c2)C(=O)c2ccccc21 | -50.4% (active)
37 | CCCCCCCCCCCCNC(=S)N/N=C/c1ccccc1O | 91.7%
38 | O=S(=O)(/N=c1/n(-c2ccccc2)nc2n1CCN2C1=NCCN1)c1ccc(-c2ccccc2)cc1 | 93.4%
39 | Cc1ccc(-n2nc3n(/c2=N\C(=O)NS(=O)(=O)c2ccc(C)cc2)CCN3C2=NCCN2)cc1 | 99.7%
40 | COc1ccc(OC)c([N+](=O)[O-])c1C(=O)CNC(C)=O | -2.16% (active)
